An excerpt weighted towards active compounds, which were near 1.8% of everything screened.
EWS-Fli inh – EWS/Fli-driven NR0B1 reporter inhibitors, primary screen, A673 cells, NR0B1 luciferase, luminescence, MLPCN library; viability-normalised; actives 0.67% (n = 350,000); inhibition, % at 12.6 µM; AID 651661, 2012;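 active = mean inhibition of at least 50% after viability correction, with every replicate also passing that limit; inconclusive = mean reaches 50% but only one of two replicates passes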;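 note: firefly luciferase signal divided by Alamar Blue viability fluorescence both relative to DMSO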
RAD52 inh – RAD52 DNA annealing inhibitors, primary screen, biochemical, FRET, single point, set 2. DNA repair protein RAD52 homolog (Homo sapiens), P43351. recombinant RAD52 DNA annealing, FRET fluorescence. inhibition, % at 18.7 µM. actives 0.46% (n = 360,000);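 active = every replicate showing at least 50% inhibition; inconclusive = mean inhibition at least 50% but not in every replicate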
F508del corr – F508del CFTR correction, initial screen, CFBE line, single point | CFBE cells, YFP halide quenching; stimulated with forskolin plus potentiator P3; % fluorescence drop versus neutral controls | activity (quench increase), % at 7.58 µM | actives 0.36% (n = 350,000);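 active = mean added fluorescence quench of at least 8% versus neutral control, with both replicates also reaching 8%; inconclusive = only one of the mean or replicate conditions met; inactive = mean below 8% and not both replicates reaching 8%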;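 note: cells transiently co-express mutant CFTR-F508del with the halide-sensitive YFP; corrector assay measuring rescue of mutant channel to the surface after 24 h compound exposure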
GSIS activator – GLuc luminescence reporter in INS-1E cells, primary screen for activators of glucose-dependent secretion of insulin; INS-1E GLuc reporter insulin secretion, 2-3 h; activation, % at 16.6 µM; actives 0.61% (n = 370,000);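 active = lowest replicate activation of at least 40%, so every replicate reaches that level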;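 note: 0% = median of neutral control wells and 100% = median of IBMX positive control wells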
RAD54 branch – inhibitors of human RAD54 branch migration, primary screen, biochemical, fluorescence, single point; RAD54 Holliday junction branch migration, FAM/BHQ fluorescence; inhibition, % at 10.4 µM; actives 0.14% (n = 360,000); AID 602329, 2012;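 active = mean normalized replicate activity at least 40 and at least half of replicates scoring 40 or more; inconclusive = only one of the two criteria met; inactive = mean below 40 and under half of replicates reaching 40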;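 note: 0% = median of neutral control wells and 100% = median of positive control wells; inhibitors cause a drop in the FAM fluorescence signal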
Target sequence (Q92698 whole entry, looked up): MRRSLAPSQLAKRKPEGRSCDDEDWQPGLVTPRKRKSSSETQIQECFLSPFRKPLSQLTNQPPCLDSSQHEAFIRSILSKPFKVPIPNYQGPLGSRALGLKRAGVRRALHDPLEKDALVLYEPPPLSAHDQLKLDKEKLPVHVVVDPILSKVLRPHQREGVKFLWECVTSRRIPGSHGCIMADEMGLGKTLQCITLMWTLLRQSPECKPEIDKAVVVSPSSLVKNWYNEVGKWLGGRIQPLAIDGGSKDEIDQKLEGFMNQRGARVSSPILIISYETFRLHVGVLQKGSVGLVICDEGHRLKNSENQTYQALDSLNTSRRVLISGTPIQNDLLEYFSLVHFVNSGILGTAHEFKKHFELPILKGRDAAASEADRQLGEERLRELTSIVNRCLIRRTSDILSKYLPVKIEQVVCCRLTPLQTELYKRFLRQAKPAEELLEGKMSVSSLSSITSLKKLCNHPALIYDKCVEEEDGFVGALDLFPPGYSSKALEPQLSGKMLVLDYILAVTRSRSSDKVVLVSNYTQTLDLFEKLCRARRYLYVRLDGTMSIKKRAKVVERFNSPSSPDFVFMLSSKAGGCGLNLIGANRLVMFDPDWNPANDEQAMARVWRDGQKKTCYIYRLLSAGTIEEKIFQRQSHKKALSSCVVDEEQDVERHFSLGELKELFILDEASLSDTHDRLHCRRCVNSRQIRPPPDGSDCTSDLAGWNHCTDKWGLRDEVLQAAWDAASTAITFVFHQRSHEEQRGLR
LGR2 antag – inhibitors of bursicon-induced LGR2 CRE-luciferase signal, primary screen, cell-based, HEK293, CRE-luciferase reporter, bursicon stimulation; bursicon-stimulated, 4 h; actives 0.35% (n = 380,000); Drosophila bursicon receptor LGR2 (rickets); inhibition, % at 9.99 µM; AID 720647, 2013;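 active = drop in luminescence signal, shown as inhibition above about 50% in the replicate tests, limit read from the data, passing the limit was not always enough; inconclusive = probably only some replicates passing the limit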;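 note: agonist challenge used bursicon conditioned medium at about half maximal strength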
The depositor's hits bear a star; i = inactive; ? = inconclusive; / = no result shown.

SMILES	EWS-Fli inh	RAD52 inh	F508del corr	GSIS activator	RAD54 branch	LGR2 antag
CC(C)(C)C(=O)/C(=C/c1ccncc1)n1cncn1	41	-17	-4	5	/	79*
OCCN1CCN(C(=S)c2ccc(Cl)c(Cl)c2)CC1	/	/	/	/	4	/
CCN(C(=O)COC(=O)CNC(=O)C1CCCCC1)c1ccccc1	-2	2	1	17	6	-11
CC(C)(C)c1ccc(S(=O)(=O)N2CCN(C3CCCC3)CC2)cc1	13	-4	0	-3	0	1
CCN(CC)CCCNc1ccc2ncn3c4ccc(O)cc4c(=O)c1c23	-10	i	20*	-10	/	-37
O=C(C[C@H]1C[C@@H]2c3cc(NC(=O)Nc4ccccc4)ccc3O[C@@H]2[C@@H](CO)O1)NCCN1CCCCC1	8	17	-2	5	9	-8
Cn1nc(-c2ccc(Cl)cc2)nc2c(=O)n(C)c(=O)nc1-2	/	/	/	/	58*	/
On1ccccc1=S	52*	-5	-5	87*	5	21
Cc1cc(Cl)ccc1NC(=O)CSc1nnc(-c2ccncc2)n1Cc1ccco1	/	/	/	/	8	/
Cc1ccnc(NC(=O)CNC(=O)c2ccco2)c1	-20	-9	2	45*	-7	-2
Cc1nn(Cc2ccccc2)c(C)c1NC(=O)c1cc2nc(-c3ccco3)cc(C(F)(F)F)n2n1	/	/	/	/	-2	/
S=C(NCCCN1CCOCC1)N1CCOCC1	-7	-3	-2	/	/	/
O=C(N[C@H]1CC[C@H](CCn2cc(-c3ccccn3)nn2)O[C@H]1CO)c1ccccc1	4	-8	-1	6	-7	1
COC(=O)C[C@@H]1CC[C@H]2[C@@H](COc3ccc(NC(=O)Nc4cccc(Cl)c4)cc3C(=O)N2C)O1	45	-23	-2	-19	7	-5
CNC1CCc2cc(OC)c(OC)c(OC)c2-c2ccc(SC)c(=O)cc21 (centres undefined)	29	-6	-2	-5	/	4
CCCc1nc2n[nH]c(N)c2c2c1COC(C)(C)C2	/	/	/	49*	/	/
COc1cc2c(c(O)c1OC)C1Cc3ccc(OC)c(OC)c3CN1CC2 (centres undefined)	0	7	6	6	15	-6
CCOc1ccc(N2CC(C(=O)NCc3ccc(C)n3C)CC2=O)cc1 (centres undefined)	7	-8	/	10	/	10
COC(=O)c1ccc(Oc2coc3cc(OCc4cnn(-c5ccccc5)c4)ccc3c2=O)cc1	/	/	/	/	-11	/
COc1cccc(C2c3cc4c(cc3OC(NNC(N)=O)C2C)OCO4)c1O (centres undefined)	41	-3	8.9*	-15	/	10
COc1ccc(N2CCN(c3n[nH]c(N)n3)CC2)cc1	1	6	-1	11	/	30
COc1cc2c(c(OC)c1OC)-c1ccc(OC)c(=O)cc1[C@@H](N(C)CC#CCO)CC2	54*	-11	3	-8	-9	2
CCCC(=O)Nc1nnc(Sc2ccc(N(C)C)cc2)s1	/	/	/	/	11	/
COc1ccc(-c2cc(C(=O)N3CCOCC3)no2)cc1	37	-2	-1	2	2	53*
CCOc1ccc(CCNC(=O)COC(=O)/C=C/c2ccccc2OC)cc1OCC	-2	-2	-1	47*	/	-7
SMILES	EWS-Fli inh	RAD52 inh	F508del corr	GSIS activator	RAD54 branch	LGR2 antag
COc1cc(OC)c2c(-c3cccc(-c4ccc(OC(F)(F)F)cc4)c3)cc(=O)oc2c1	-3	3	2	0	-5	5
O=c1[nH]c2cc([N+](=O)[O-])ccc2c2ccccc12	-32	-17	1	-4	/	-11
Cc1[nH]c2ccc(F)cc2c1CCN(Cc1ccncc1)C(=S)Nc1ccc(F)cc1	5	-13	-2	/	-2	-14
Nc1nc2cc3c(cc2cc1C(=O)NCCc1c[nH]c2ccccc12)OCO3	59*	-17	1	-10	/	11
Cn1nnnc1Sc1ncnc2scc(-c3ccc(F)cc3)c12	/	/	/	61*	-5	/
C[C@H](CO)N1C[C@H](C)[C@H](CN(C)C(=O)Nc2ccccc2)OCCCC[C@H](C)Oc2ccc(NC(=O)C3CCCCC3)cc2C1=O	1	5	1	-4	-1	69*
NC(=O)C1=C[C@@H](c2coc3ccccc3c2=O)C[C@@H](OCCCCO)O1	-10	-4	4	36	4	-18
Cc1ccccc1Cn1ccc(NC(=O)c2cc3nc(-c4ccco4)cc(C(F)(F)F)n3n2)n1	/	/	/	66*	-1	1
CC(=O)Nc1ccc(S(=O)(=O)Nc2cccc(-c3nc4cc(C)ccc4o3)c2)cc1	0	-8	11*	-75	13	-13
CCOC(=O)N1CCN(C(=O)c2ccc3c(c2)N(C)C(=O)/C(=C\c2ccc(OCC)c(OC)c2)S3)CC1	9	2	2	9	5	-19
CC(=O)C1=C(S(=O)(=O)c2ccc(C)cc2)CS(=O)(=O)C1	22	-11	-1	124*	/	-1
CN(C(=O)COC(=O)c1cccs1)c1ccccc1	-3	-6	-1	117*	-4	-1
CC(=O)N1CCCCN2[C@H](CO)[C@H](c3ccc(-c4cccc(C)c4)cc3)[C@@H]2C1	-5	-11	-3	-3	8	55*
c1ccc2c(C3=NNC(=NC4CC4)SC3)c[nH]c2c1	/	/	/	4	1	58*
COc1ccc2oc(=O)c(C(=O)Nc3ccccc3O)cc2c1	18	-9	-3	26	/	17
CCCCN1C(N)=NC[C@@H]1Cc1ccc(O)cc1	7	-4	-3	13	-6	19
Cc1nc2cc(-c3ccc(Cl)cc3)nn2c(C)c1CCC(=O)NCc1ccco1	57*	-12	-1	4	-1	-31
COc1ccc(C(=O)N2CCc3cc(OC)c(OC)cc3C2c2ccc(OC)c(OC)c2)cc1OC (centres undefined)	3	-12	6	48*	1	-19
O=C(Nc1cccnc1)c1cnn2c(C(F)F)cc(C3CC3)nc12	/	/	/	60*	-1	-1
COc1cc(/C=C/C(=O)OCC(=O)NC(=O)C2COc3ccccc3O2)ccc1OC(F)F (centres undefined)	0	-11	3	45*	-4	8
CCC[N+](CC#Cc1ccccc1)(CCC)CC(=O)c1ccc(Cl)cc1	14	0	1	-14	/	-22
CCCC#Cc1cnc2c(c1)C(=O)N([C@H](C)CO)C[C@H](C)[C@H](CN(C)C(=O)NC1CCCC1)O2	5	3	/	-11	5	4
O=c1cc(-c2ccccc2Cl)oc2c([N+](=O)[O-])c(O)cc(O)c12	-13	-29	-1	-23	0	70*
CC(=O)Nc1ccc(CN2CCC(N3CCC(C(=O)NC4CC4)CC3)CC2)cc1	0	-11	1	/	-11	-5

Screening results: PubChem, Broad Institute
